Screening data: PubChem, National Center for Advancing Translational Sciences (NCATS)
The list is not random: actives were taken first. Their share in the collection is about 11%.
VACV Venus inh = vaccinia inhibition (Venus reporter); Vaccinia virus Venus reporter expression, fluorescence; Potency, µM (series often up to 36.5 µM), actives largely listed as inhibitors; hit rate 0.46% among 330,000; AID 720580; calls by dose curve; tested in A549 cells; further: nearly all actives have a fitted effect of over 30% in size
HCV inh = HCV inhibition. Huh7.5.1 HCVcc-Cre infection, luciferase reporter, 44 h. Potency, µM (doses to about 41.8 µM), usual class: inhibitors. AID 651820. hit rate 3.4% among 340,000
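Cells (1,000/well) were plated 4 h before compound, then infected with HCVcc-Cre virus (~0.5 moi). After 44 h further culture, infection was read as luciferase luminescence following a 15 min substrate incubation at room temperature.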
Pf growth 96h = P. falciparum growth inhibition at 96 hours; P. falciparum luciferase reporter growth, 96 h; Potency, µM (highest dose often 28.7 µM), most hits filed as inhibitors; hit rate 6.9% among 320,000; AID 504834
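Compounds incubated with erythrocytes infected by luciferase-expressing P. falciparum (2% hematocrit, 0.05% parasitemia final) for 96 hours, 37 C in 5% CO2. Growth inhibition scored as decreased luciferase luminescence.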
Pf growth 48h = P. falciparum growth inhibition at 48 hours (one generation). hit rate 5.9% among 310,000. Potency, µM (highest dose often 28.7 µM), usual class: inhibitors. P. falciparum luciferase growth in erythrocytes, 48 h
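Growth was read as firefly luciferase luminescence after a 48 h, 37 C, 5% CO2 exposure of compounds to reporter-bearing P. falciparum cultures (0.1% parasitemia, 2% hematocrit final) in Albumax-supplemented RPMI 1640.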
NS1 function inh = blocks influenza NS1 protein function; Potency, µM (top dose mostly 46.1 µM); hit rate 0.4% among 270,000; calls by dose curve; further: actives are rising curves; nearly all actives have a fitted effect of over 50% in size
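Growth recovery, yeast-based: influenza A NS1 expressed in S. cerevisiae causes slow growth, and suppressors are detected by OD600. The parent strain without NS1 is used as positive control.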
VACV mCherry inh = vaccinia inhibition (mCherry reporter) | hit rate 0.63% among 310,000 | Potency, µM (doses to about 36.5 µM), hits mostly inhibitors | Vaccinia virus mCherry reporter infection, fluorescence | AID 720579; calls by dose curve; tested in A549 cells; further: nearly all actives have a fitted effect of over 35% in size
Large screens that a line does not name were inactive. Unless noted, the call rests on the fitted dose curve; in most records, active means well fitted inhibition curve with a large enough effect; inconclusive means small, poorly fitted or top-dose-only effect, or another doubt; inactive means no such curve, though single readings can be large or run the other way.

Cc1c(Cl)cccc1NC(=O)Cn1cnc(S(=O)(=O)N2CCCC2)c1	Pf growth 96h 7.38µM
C(=C\c1ccccc1)/CN1CCN(C(c2ccnc3ccccc23)c2nnnn2-c2ccc3c(c2)OCCO3)CC1 (stereo not given)	none (no result: HCV inh, Pf growth 96h, Pf growth 48h, NS1 function inh)
COc1cc(C(=O)Oc2cc(C)cc(C)c2)cc(OC)c1OC	Pf growth 48h 15µM (no result: VACV mCherry inh)
COC(c1ccccc1)c1c(-c2ccccc2)nn(C)c1Cl (stereo not given)	Pf growth 96h 11.7µM, Pf growth 48h 13.1µM (no result: VACV Venus inh, VACV mCherry inh)
COc1ccc(C(C)NC(=S)NC2CCCC2)cc1OC (stereo not given)	Pf growth 96h inconclusive, Pf growth 48h 1.9µM
O=S(=O)(NC1CCCCCC1)c1ccc(Br)s1	none
Cc1c(C(=O)c2ccccc2)c2ccccn2c1CCc1ccccn1	none
O=C(CN1CCN(Cc2ccccc2)C1=O)NCCCN1CCOCC1	Pf growth 96h 2.9µM (no result: Pf growth 48h)
CCOc1ccc(/C=N/NC(=O)c2ccc(CSc3nc4ccccc4[nH]3)cc2)cc1	HCV inh inconclusive, NS1 function inh inconclusive (no result: VACV Venus inh, VACV mCherry inh)
CCOC(=O)c1cccc(Nc2ncnc3ccc(C)cc23)c1	VACV Venus inh inconclusive, HCV inh 25µM, Pf growth 96h 9.3µM, Pf growth 48h 12µM (no result: VACV mCherry inh)
O=S(=O)(c1ccccc1)c1nnn2c1nc(NC1CCN(Cc3ccccc3)CC1)c1cc(Cl)ccc12	HCV inh inconclusive, Pf growth 48h 0.66µM (no result: VACV Venus inh, VACV mCherry inh)
O=C(CCc1nc(-c2ccccc2Cl)no1)NCc1ccco1	none
O=C(c1cc(-c2ccncc2)nc2ccccc12)N1CCOCC1	none (no result: NS1 function inh)
O=C(NCCN1CCc2ccccc2C1)Nc1ccc(F)cc1	none
CN(C)C(C)(C)C#CCCCCC#CC(C)(C)N(C)C	HCV inh inconclusive, Pf growth 96h inconclusive, Pf growth 48h inconclusive
CCCOc1ccc(C2c3c(-c4c(C)cc(C)cc4O)n[nH]c3C(=O)N2CCO)cc1 (stereo not given)	none (no result: HCV inh, Pf growth 96h, Pf growth 48h, NS1 function inh)
CCC(C)C(NC(=O)CCC(=O)OCC(=O)[C@@]1(O)CCC2[C@@H]3CCC4=CC(=O)C=C[C@]4(C)C3[C@@H](O)C[C@@]21C)C(=O)O (stereo not given in full)	Pf growth 96h inconclusive, Pf growth 48h 3.7µM (no result: VACV Venus inh, VACV mCherry inh)
CC(=O)C1(O)Cc2c(O)c3c(c(O)c2C(OC2CC(N)C(O)C(C)O2)C1)C(=O)c1c(O)cccc1C3=O (stereo not given)	Pf growth 96h 0.849µM, Pf growth 48h 1.51µM (no result: HCV inh, NS1 function inh)
Cc1cccc(OCCCN2CCOCC2)c1C	Pf growth 96h 6.6µM (no result: VACV Venus inh, VACV mCherry inh)
Cc1nc(N2CCOCC2)[nH]c(=O)c1CCC(C)C	none (no result: VACV Venus inh, Pf growth 96h, VACV mCherry inh)
C/C=C/c1ccc(OCCCCN2CC(C)CC(C)C2)c(OC)c1 (stereo not given)	HCV inh inconclusive, Pf growth 48h inconclusive, VACV mCherry inh inconclusive
CC1CCN(CCCNC(=O)CN2CCN(Cc3ccc(Cl)cc3)C2=O)CC1	NS1 function inh inconclusive, VACV mCherry inh inconclusive
CN(C(=O)CC1C(=O)NCCN1C/C=C/c1ccccc1)C1CCOCC1 (stereo not given)	Pf growth 96h inconclusive
CCOc1ccc(S(=O)(=O)Nc2cc(SCC(=O)O)c(O)c3ccccc23)cc1	HCV inh 10µM, Pf growth 96h 1.9µM, Pf growth 48h 10µM (no result: VACV Venus inh, VACV mCherry inh)
CCCCn1c(C2CCCCC2)nc2cc3[nH]c(=O)c(C(C)C)nc3cc21	HCV inh inconclusive, Pf growth 96h 9.3µM
CC(=C\c1ccccc1)/C=C1/SC(=S)N(CCCC(=O)O)C1=O	Pf growth 96h inconclusive, Pf growth 48h 8.28µM
CC(C)(C)OC(=O)NCc1ccc(CNC(=O)c2[nH]cnc2C(=O)N[C@@H](Cc2ccccc2)C(=O)OCc2ccccc2)cc1	Pf growth 96h 3.29µM, Pf growth 48h inconclusive, NS1 function inh inconclusive
Cc1ccc(S(=O)(=O)N2c3ccc(S(N)(=O)=O)cc3CC2C)cc1 (stereo not given)	Pf growth 48h inconclusive, NS1 function inh inconclusive (no result: Pf growth 96h)
O=C(Nc1ccc(N2CCOCC2)cc1N1CCOCC1)c1ccc(Cl)cc1	HCV inh inconclusive, Pf growth 96h inconclusive
CC(C)C[C@@]12C(=O)N(c3cccc(Br)c3)C(=O)N1[C@H](c1ccc(Cl)cc1)[C@@H]1C(=O)N(C3CCCCC3)C(=O)[C@@H]12	Pf growth 96h inconclusive, Pf growth 48h 2.62µM (no result: NS1 function inh)
Cc1nnc(NC(=O)NCN2C(=O)C3C4C=CC(C4)C3C2=O)s1 (stereo not given)	Pf growth 96h 3.7µM, Pf growth 48h inconclusive (no result: VACV mCherry inh)
COc1cccc(N2CCN(C(=O)c3ccc(CS(=O)c4ccc(Cl)cc4)o3)CC2)c1 (stereo not given)	Pf growth 96h 13µM, Pf growth 48h inconclusive (no result: VACV Venus inh, VACV mCherry inh)
Cc1ccccc1C(=O)N1CCN(c2ccc([N+](=O)[O-])c(N3CCOCC3)c2)CC1	none
O=C(NCCc1ccccc1)C1CCCN1C(=O)Nc1ccccc1 (stereo not given)	Pf growth 96h inconclusive (no result: VACV Venus inh, VACV mCherry inh)
COC(=O)C1=C(C)N(Cc2ccccc2)C(=NCCc2cccnc2)N[C@H]1c1ccc(Br)cc1	VACV Venus inh 12.6µM, HCV inh 2.82µM, Pf growth 48h 7.38µM, VACV mCherry inh inconclusive
Fc1ccc(Nc2nc(Oc3ccccc3F)nc(N3CCCC3)n2)cc1	HCV inh inconclusive, Pf growth 48h 1.47µM (no result: VACV Venus inh, Pf growth 96h, VACV mCherry inh)
O=C(C1=C[C@@H](c2ccccc2)C[C@@H](OCc2ccc(CO)cc2)O1)N1CCCCCCC1	Pf growth 96h 8.3µM, Pf growth 48h inconclusive, VACV mCherry inh inconclusive
COc1ccc(CN2CC(=O)N(c3cccc(Cl)c3)C2=S)cc1OC	Pf growth 48h 10µM
Cc1ccc(NS(=O)(=O)c2cccc(C(=O)N3CCCCC3)c2)cc1	none (no result: Pf growth 96h, Pf growth 48h, NS1 function inh)
Cn1ncc(-c2ccno2)c1C(=O)O	Pf growth 96h inconclusive (no result: NS1 function inh)
COc1cc(-c2nnc3n2N=C(c2ccccc2)CS3)cc(OC)c1OC	VACV Venus inh inconclusive, HCV inh 10µM, Pf growth 96h inconclusive, Pf growth 48h inconclusive, VACV mCherry inh inconclusive
CC(C)OC(=O)C1C(=O)CC(C)(O)C(C(=O)OC(C)C)C1c1cccc(O)c1 (stereo not given)	Pf growth 96h 4.15µM (no result: VACV Venus inh, VACV mCherry inh)
O=C(O)c1ccccc1NS(=O)(=O)c1cccc2cccnc12	none (no result: Pf growth 96h, VACV mCherry inh)
CCc1ccc(N2C(=O)Cc3c2nc(N)c(C#N)c3N)cc1	none (no result: Pf growth 96h)
C=CC[n+]1c(/C=C2\C=Cc3cc(C)ccc3N2CC)ccc2ccccc21	HCV inh 2.5µM, Pf growth 96h inconclusive, Pf growth 48h 13µM (no result: VACV Venus inh, NS1 function inh, VACV mCherry inh)
CC1(C)Cc2c(C#N)c(NCCCO)nc(-c3ccccc3)c2CO1	Pf growth 96h inconclusive (no result: Pf growth 48h)
COc1cccc(CN2CCN(C(=O)c3ccco3)CC2)c1	Pf growth 96h 0.83µM (no result: VACV Venus inh, VACV mCherry inh)
CSc1ccc(-c2nc(CSCC(=O)NCCCN3CCOCC3)c(C)o2)cc1	Pf growth 96h 9.3µM (no result: Pf growth 48h)
